Screens: PubChem, National Center for Advancing Translational Sciences (NCATS)
Sampled rows, rich in hits. Any-hit rate of the full collection: about 2.6%.
ClpP mod: qHTS Assay for Activators of ClpP; purified B. subtilis ClpP, FRET peptide cleavage, 20 min; ATP-dependent Clp protease proteolytic subunit (Bacillus subtilis (strain 168)), P80244; hit rate 1.9% among 340,000; AID 651965, 2013; Potency, µM (top dose mostly 57.5 µM), for inactives: at the top dose activity change, negative = active; active means well fitted falling curve with a large enough effect; inconclusive means small, poorly fitted or top-dose-only effect; inactive means no such curve, though single readings can be large or run the other way; further: potency means the concentration at half of the fitted maximal effect; the source files actives as falling curves though it sought activators and does not explain the sign; nearly all actives have a fitted effect of over 65% in size
Target sequence (P80244 whole entry, looked up): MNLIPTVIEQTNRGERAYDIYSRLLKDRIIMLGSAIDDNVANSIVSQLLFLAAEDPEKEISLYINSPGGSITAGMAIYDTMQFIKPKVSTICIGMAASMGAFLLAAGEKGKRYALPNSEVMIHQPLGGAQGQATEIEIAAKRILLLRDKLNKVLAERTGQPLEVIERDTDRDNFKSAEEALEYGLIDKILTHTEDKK
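FRET quenching reversal measured ClpP activation: 10 microg/mL B. subtilis ClpP at pH 8 with the FRET-FV decapeptide, read at 430 nm after 320 nm excitation. The 20-min minus 0-min signal was scaled between DMSO/no-enzyme wells and ADEP (5.8 microM final).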
KCNH2 3.1 block: inhibitors of human KCNH2 3.1 potassium channel isoform; U2OS KCNH2 3.1, thallium flux FluxOr; active compounds read low; activity change, % (tested at about 1.8 µM); hit rate 0.95% among 340,000;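 active means maximum activity change below -70%; inconclusive means maximum activity change from -70% to -50%; inactive means maximum activity change above -50%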;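 further: thallium influx rate constant from kinetic fluorescence after stimulation buffer; on the % scale 0 is the no-effect control and ±100 the full control effect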
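Thallium flux via FluxOr fluorescence (Red40 quencher, 45 min loading) in U2OS cells virally expressing the KCNH2 3.1 isoform (1.77 x 10^8 /mL virus, overnight at 37 C). Rate constants from 2-min kinetic reads post-stimulation, normalised to positive and negative controls.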
KCNH2 WT inh: inhibitors of human wildtype KCNH2 potassium channel; U2OS, BacMam KCNH2, thallium flux FluxOr; active compounds read low; activity change, % at 1.84 µM; hit rate 0.37% among 340,000;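 active means maximum activity change below -70%; inconclusive means maximum activity change between -70% and -50%; inactive means maximum activity change above -50%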; further: on the % scale 0 is the no-effect control and ±100 the full control effect
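U2OS cells transduced with wild-type KCNH2 virus are loaded with FluxOr dye for 45 min, and thallium flux is measured in kinetic reads before and after stimulation buffer. Rate constants are normalized to DMSO controls.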
TRPV1 potentiator: potentiators of human vanilloid receptor 1 (TRPV1); hit rate 0.02% among 320,000; Q8NER1; TRPV1-expressing cells, Fluo-8 calcium influx, capsaicin EC20 potentiation; potentiation, % at 8.33 µM; AID 540277; in the data active means potentiation above about 80%; inconclusive means between about 30% and that limit; further: 0% is about no effect
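Cells expressing TRPV1 were dye-loaded with Fluo-8 and read kinetically: 10 s baseline, 3 min after compound (agonist portion), then 2 min after EC20 capsaicin (allosteric enhancer portion). Calcium-bound dye fluorescence at 480/520 nm.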
p53 reactivation: mutant p53 re-activation in reporter cells; H1299 p53-A138V BP100-luciferase reporter, luminescence, 24 h; Potency, µM (highest dose often 92.2 µM), for inactives: top-dose activity change, positive = activation, hits mostly activators; hit rate 0.063% among 320,000; active means well fitted activation curve with a large enough effect; inconclusive means small, poorly fitted or top-dose-only effect; inactive means no such curve, though single readings can be large or run the other way; further: potency means the concentration at half of the fitted maximal effect; % of control where 0% means no effect; nearly all actives have a fitted effect of over 45% in size
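H1299 (p53-null), stable ts p53-A138V + BP100-Luc; 1000 cells/well, Opti-MEM/10% FBS; cpd 4 pt, 1:5; 24 h, 37 deg C, 5% CO2; detection reagent 10 min RT; luminescence.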
TRPV1 ag: activates the human vanilloid receptor TRPV1; TRPV1-expressing cells, Fluo-8 calcium influx, agonist mode; activation, % at 8.33 µM; hit rate 0.19% among 320,000; in the data active means activation above about 80%; inconclusive means between about 30% and that limit; further: 0% is about no effect
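Fluo-8 calcium influx in TRPV1-expressing cells, kinetic read (ex 480/em 520 nm). Compound added and read 3 min for agonist activity, followed by capsaicin at EC20 final and 2 min further read for enhancement.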
Numbers without * were called inactive; u = inconclusive; x = no result given.

SMILES	ClpP mod	KCNH2 3.1 block	KCNH2 WT inh	TRPV1 potentiator	p53 reactivation	TRPV1 ag
COc1ccc(S(=O)(=O)NC(C)C)cc1C(=O)N1CCOCC1	28.2µM*	2.4	-0.9	-0.5	-0.3%	0.7
O=C(Nc1cccnc1)c1ccc(COc2cc(Cl)ccc2Cl)o1	-2.9%	42.1	-103.6*	-10.1	4.0%	u
Cc1ccc(CCN2CC(C(=O)NC3CCC(C)CC3)CC2=O)cc1 (configuration not stated)	2.2%	11.3	0.1	x	x	x
Cc1ccc(CNC(=O)c2ccc(N3CCC4(CC3)CC(c3cccc(Br)c3)=NO4)c([N+](=O)[O-])c2)cc1	-1.0%	4.8	-3.6	20.8	-1.0%	5.0
Cc1cc(O)c(C(C)C)cc1N=Cc1ccc([N+](=O)[O-])cc1	0.7%	-4.0	-8.5	x	x	x
O=C(O)CCn1c2c(c3ccccc31)CCCC2	25.1µM*	11.2	4.3	16.2	-6.7%	-2.1
O=C(CCc1c[nH]c2ccccc12)Nc1ccc(S(=O)(=O)Nc2ncccn2)cc1	31.6µM*	-8.4	3.7	-6.7	2.2%	-3.4
c1ccc(Cc2nnc3sc(-c4ccccn4)nn23)cc1	-0.5%	13.5	-7.3	-18.6	u	27.3
O=C(CSCc1cc(=O)c2ccccc2[nH]1)Nc1cccc(C(F)(F)F)c1	-7.5%	x	x	x	x	x
O=C(NCCc1c[nH]c2ccccc12)c1ccc2[nH]c(=O)c(=O)[nH]c2c1	0.3%	-3.2	-0.7	u	-4.7%	4.2
CCN(Cc1ccccc1)C(=O)CSc1ccccc1C(=O)O	-1.1%	-176.1*	-232.9*	0.7	7.5%	-0.1
Cc1ccc(S(=O)(=O)n2nc(-c3ccco3)nc2NCc2ccc(N(C)C)cc2)cc1	1.0%	x	x	x	x	x
CC1CCN(CCCNC(=O)c2cc(Sc3ccc(F)cc3)nc3ccccc23)CC1	-3.8%	x	x	x	x	x
Cc1ccc(C(=O)N/C(=C\c2ccc(-c3ccc(Br)cc3)o2)C(=O)NCCCN(C)C)cc1	-8.5%	-4.0	-80.3*	11.3	-8.4%	10.4
CCOC(=O)c1sc2nc(N3CCOCC3)c3c(c2c1N)CCCC3	31.6µM*	1.2	-0.7	-8.5	1.9%	11.1
CCN(CC)CC(O)CN1C(=O)NC(C)(C)C1=O (configuration not stated)	x	18.0	4.2	0.1	2.7%	-1.1
CCOC(=O)[C@H]1[C@H]2COc3ccc(C)cc3[C@@H]2N2C(=O)c3cc(F)ccc3NC(=O)[C@@]12C	-3.1%	x	x	18.0	-15.6%	91.3*
Cc1ccccc1N=Cc1cccc(O)c1O	0.7%	-15.7	-1.4	12.8	-20.3%	1.8
COCCSc1ncnc2c1oc1nc3c(cc12)COC(C)(C)C3	-6.5%	25.4	-1.7	-5.9	9.9%	-1.5
COc1ccc(-c2ccc(-c3noc(C(C)C)n3)c(OC)n2)cc1	56.3%	-4.9	-3.8	-13.0	12.0%	-0.4
Cc1ccc(C(=O)Nc2c(C)cc(-c3ccc(Cl)cc3)oc2=O)cc1	14.1µM*	-10.1	0.7	x	-4.6%	x
C[C@H](NC(=O)N1CCn2c1nc1ccccc12)C(=O)NC1CC1	-0.2%	-135.7*	-1.3	-31.3	-2.9%	-5.8
CCn1c(=O)c(C(=O)CN(C)Cc2cccc(OC)c2OC)c(N)n(Cc2ccccc2)c1=O	1.2%	0.2	2.3	4.9	8.0%	1.3
COC(=O)c1ccc(CSc2ncnc3c2sc2nc(N4CCOCC4)c4c(c23)CCCC4)o1	u	-3.0	-1.8	x	x	x
CC(C)Cc1nc(N2CCN(C(=O)c3ccco3)CC2)c(C#N)c2c1CCC2	u	-4.2	0.5	-3.3	4.0%	3.4
SMILES	ClpP mod	KCNH2 3.1 block	KCNH2 WT inh	TRPV1 potentiator	p53 reactivation	TRPV1 ag
COc1ccc(NC(=O)c2cc(-c3ccccc3)on2)cc1OC	-7.0%	-76.5*	3.9	6.8	23.4%	2.2
CCOC(=O)c1c(S(=O)(=O)NCC(=O)N2CCN(c3cccc(Cl)c3)CC2)c(C)n(C)c1C	-0.1%	x	x	x	x	x
O=C(Nc1ccncc1)c1cnn2c1NC(=C1CC1)C=C2C(F)F	-13.1%	x	x	x	x	x
CCOC(=O)[C@H]1[C@H]2COc3ccc(C)cc3[C@@H]2N2C(=O)c3ccc(F)cc3NC(=O)[C@@]12C	-7.5%	2.6	2.3	20.0	-5.1%	85.0*
COC(=O)c1sccc1NC(=O)c1cc2c(s1)CCCC2	35.5µM*	11.8	-4.2	6.6	9.3%	-4.3
CCCOC(=O)C1=C(C)NC2=C(C(=O)CCC2)C1c1cccc(OC)c1OC (configuration not stated)	25.1µM*	6.1	3.5	3.7	-2.0%	2.7
CCOC(=O)c1ccc(NC(=O)c2nn(C)c3c2COc2ccccc2-3)cc1	-2.5%	x	x	x	x	x
C/C(Cn1nc([N+](=O)[O-])cc1C)=N\NC(=O)c1ccc(C(C)(C)C)cc1	0.7%	-4.4	13.4	-0.3	4.9%	3.5
COc1ccc(CN2CCN(Cc3cc(=O)oc4cc(C)ccc34)CC2)c(OC)c1OC	-4.2%	-100.0*	u	2.5	-5.2%	3.6
O=C(NCc1ccccc1)C1c2ccccc2OCC(=O)N1Cc1cccnc1 (configuration not stated)	-10.1%	x	x	x	x	x
O=C(Nc1nc2ccccc2s1)c1cc(-c2ccco2)nc2ccccc12	17.8µM*	2.3	1.0	6.1	10.2%	-2.4
COc1ccc(/C=N/NC(=O)c2ccc(Br)cc2)cc1CN1CCOCC1	x	-85.0*	17.2	-3.9	-0.1%	2.8
COc1ccc(C2Nc3ccccc3C(=O)N2Cc2ccccc2)cc1COc1ccccn1 (configuration not stated)	25.1µM*	-16.5	-1.5	u	-6.1%	-1.8
Cc1ccc(CNC(=O)C2CCCN(c3nc4ccccc4n4cccc34)C2)cc1 (configuration not stated)	22.4µM*	x	x	x	x	x
Cc1ccc(C)c(C(=O)CCC(=O)Nc2ccc(N3CCN(C)CC3)cc2C)c1	1.5%	-121.8*	-47.8	x	0.0%	x
CN(C)c1ccc(/C=C/C(=O)c2cccnc2)cc1	x	-10.4	-21.4	-3.5	20.6%	84.9*
O=C(NCCc1ccccc1)c1cccc(S(=O)(=O)NCc2ccccc2)c1	-1.1%	-0.3	-3.9	8.2	7.1%	2.7
CCN(CC(=O)NC(C)C)Cc1nc2sc3c(c2c(=O)[nH]1)CCC3	12.6µM*	-1.9	-21.5	2.6	-0.2%	1.2
CCCCc1ccc(/C(C)=N/Nc2cc(N3CCOCC3)nc(C)n2)cc1	-1.0%	-81.6*	8.3	13.0	x	-2.3
COc1ccc2nc(SCc3ccccc3C)nc(C)c2c1	7.08µM*	-9.3	-1.1	22.8	u	1.5
COC(=O)c1ccccc1NC(=O)Nc1ccc(C)cn1	x	-5.6	2.4	-4.8	10.3%	2.5
